Test results as given in PubChem BioAssay (NCATS).
Inconclusive results are not listed. A call without a number means that no potency is given here. The source made the active and inactive calls. Unless noted, calls come from the whole dose curve; as a rule, active = well fitted curve in the direction sought with a large enough effect; inconclusive = small, poorly fitted or top-dose-only effect, or another doubt; inactive = no such curve, though single readings can be large; an effect the other way counts as inactive or inconclusive.

How the values were obtained:
[1] = AP1 Signaling Pathway (AID 357; active = well fitted curve in either direction with a large enough effect, not every such curve was filed as active;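 note: ME-180 reporter cells stimulated with EGF at its EC50 level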)
Outline: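 Titration-series screen for positive or negative modulators of EC50 EGF-induced signaling in ME-180 cells carrying an AP-1-driven beta-lactamase reporter. After 5 hours at 37 degrees Celsius, CCF4 460nm/530nm emission ratio gave %Activity; AC50 values derived.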

[2] = NFAT Signaling Pathway (AID 444; active = well fitted curve in either direction with a large enough effect, not every such curve was filed as active;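 note: carbachol stimulus at about its EC50 of 1 µM final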); conditions: Jurkat NFAT-bla M1, carbachol, beta-lactamase ratio, 5 h; at 17.2 µM (top of the series) unless noted
Outline: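 Read-out: CCF4 FRET ratio (460 nm/530 nm) after 1 h RT dye loading, used for %activity and AC50 from titration series. Cells: Jurkat NFAT-β-lactamase/M1 line, treated with compound plus 1 uM carbachol for 5 h, 37 °C.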

[3] = Stat Signaling Pathway (AID 446; active = well fitted curve in either direction with a large enough effect, not every such curve was filed as active;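 note: ME-180 cervical cancer cells given 40 pM IL-6 alongside compound; SIE-controlled beta-lactamase reporter measured as 460/530 nm FRET emission ratio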)
Outline: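 Reporter line: ME-180 cervical carcinoma, SIE-beta-lactamase. Treatment: compound with 40 pM IL-6, 5 hrs, 37 C, in low-serum OPTI-MEM with 10 mM HEPES pH 7.3. Detection: 460/530 nm fluorescence.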

[4] = molecular target: Mitogen-activated protein kinase 10 (Mus musculus) (UniProt Q61831); test: JNK3 AlphaScreen Assay (AID 530; active = well fitted curve in either direction with a large enough effect, not every such curve was filed as active;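 note: kinase came from lysate of stimulated human HepG2 cells; signal reports phosphorylation of biotinylated GST-cJun 1-79 at Ser73 with 10 µM ATP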)
Outline: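 Room-temperature AlphaScreen kinase assay; pre-activated HepG2 lysate as JNK3 source, biotin-GST-cJun(1-79) substrate, 10 uM ATP, compound 15 min preincubation.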

[5] = molecular target: 3',5'-cyclic-AMP phosphodiesterase 4B (Homo sapiens) (UniProt Q07343); test: qHTS Assay for Inhibitors of PDE-IV (AID 607; active = well fitted activation curve with a large enough effect in the main read-out, with a control signal flat, not every such curve was filed as active)
Outline: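 Cell-based read-out of cAMP via a modified cyclic nucleotide-gated channel and membrane potential dye (535/590 nm) in HEK293 cells expressing PDE4 endogenously. Compounds tested up to 22.9 uM final; 100 uM RO 20-1724 reference.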

[6] = qHTS Assay for Lipid Storage Modulators (AID 1519; calls by dose curve); conditions: Drosophila S3 cells, BODIPY lipid droplet/cell ratio, laser cytometry, cells loaded with oleic acid; for activity change, negative = inhibition: at 25.7 µM (top of the series)
Outline: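 Cells seeded at 5,000 per well were treated with compounds over a concentration series and loaded with oleic acid (400 uM, as added). Lipid droplet fluorescence (488 nm excitation, 500-530 nm channel) was read by laser-scanning cytometry and normalized to 20 uM Triacsin C.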

[7] = molecular target: Luciferin 4-monooxygenase (Photinus pyralis) (UniProt P08659); test: Biochemical firefly luciferase enzyme assay for NPC (AID 624030);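 note: purified P. pyralis luciferase at 10 nM with luciferin and ATP substrate; nearly all actives have a fitted effect of over 70% in size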
Outline: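 Direct inhibition of firefly luciferase enzyme (10 nM final, 50 mM Tris Acetate) assessed by luminescence within 5 minutes. Percent activity scaled between DMSO and PTC124 positive control, with concentration-effect curves classified by fit quality and response.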

[8] = S16 Schwann cell viability assay (CellTiter-Glo assay) (AID 624031);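 note: cellular ATP luminescence as a viability measure; nearly all actives have a fitted effect of over 70% in size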
Outline: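 Untransfected S16 rat Schwann cells; compound 24 h, 37 °C/5% CO2; CellTiter-Glo ATP luminescence. % activity vs no-cell wells and DMSO controls (0%); concentration-effect curves classed by r2, response magnitude, activity.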

[9] = qHTS profiling for inhibitors of Plasmodium falciparum proliferation (AID 504749); note: nearly all actives have a fitted effect of over 60% in size; note: potency is the fitted concentration of half-maximal effect; conditions: P. falciparum in erythrocytes, SYBR Green DNA, 72 h
Outline: (§1)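 Three-day growth assay of blood-stage parasites in erythrocytes (0.3% parasitemia, 2.5% hematocrit) at 37 C, 5% CO2, quantified by SYBR Green DNA staining after overnight detergent lysis.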

C2A = test: as above; conditions: P. falciparum in erythrocytes, SYBR Green DNA, 72 h; series mostly up to 12.8 µM
Outline: as §1

CP191 = test: as above; conditions: P. falciparum in erythrocytes, SYBR Green DNA, 72 h; series mostly up to 12.8 µM
Outline: as §1

CP247 = test: as above; conditions: P. falciparum in erythrocytes, SYBR Green DNA, 72 h; series mostly up to 12.8 µM
Outline: as §1

CP250 = test: as above; conditions: P. falciparum in erythrocytes, SYBR Green DNA, 72 h; series mostly up to 12.8 µM
Outline: as §1

CP256 = test: as above; conditions: P. falciparum in erythrocytes, SYBR Green DNA, 72 h; series mostly up to 12.8 µM
Outline: as §1

FAB9 = test: as above; conditions: P. falciparum in erythrocytes, SYBR Green DNA, 72 h; series mostly up to 12.8 µM
Outline: as §1

JCK = test: as above; conditions: P. falciparum in erythrocytes, SYBR Green DNA, 72 h; series mostly up to 12.8 µM
Outline: as §1

PC49 = test: as above; conditions: P. falciparum in erythrocytes, SYBR Green DNA, 72 h; series mostly up to 12.8 µM
Outline: as §1

[10] = molecular target: Ubiquitin carboxyl-terminal hydrolase 1 (Homo sapiens) (UniProt O94782); test: Inhibitors of USP1/UAF1: Pilot qHTS (AID 504865);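 note: rhodamine fluorescence freed from ubiquitin-rhodamine substrate followed over time; top concentration of the series differs between compounds; nearly all actives have a fitted effect of over 35% in size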
Outline: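 1nM USP1/UAF1 + cpd, 15 min RT; start w/ Ub-Rho 150nM final; kinetic FL 480/540 nm, 6 reads q60 s. Buffer 50mM HEPES pH 7.8, 0.5mM EDTA, 1mM TCEP, 0.01% Tween-20, 0.1 mg/ml BSA.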

[11] = molecular target: Glucocorticoid receptor (Homo sapiens) (UniProt P04150); test: GR-GFP Redistribution (AID 450;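 active = compounds whose dose series gives a full or clear partial fitted curve of increased nuclear translocation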; note: potency is the fitted concentration of half-maximal effect); conditions: U2OS GR-GFP nuclear translocation, laser cytometry, 2 h
[12] = molecular target: Glucocorticoid receptor (Homo sapiens) (UniProt P04150); test: GR-EFC Redistribution (AID 451; calls by dose curve; note: potency is the fitted concentration of half-maximal effect); conditions: CHO-K1 GR-EFC translocation, beta-gal luminescence, 2 h
Outline: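 Translocation of GR-ED fusion to nuclear EA restores b-gal, read by luminescence after 1 h room-temperature detection. Engineered CHO-K1 biosensor cells, 1,000/well, exposed 2 h at 37 C to titrations up to 46 uM final.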

[13] = measured here: cell count channel max response
[14] = measured here: lipid channel max response
[15] = at 12.8 µM (top of the series), parasite line A
[16] = at 12.8 µM (top of the series), parasite line B

Chain of Ubiquitin carboxyl-terminal hydrolase 1 (Homo sapiens) (O94782 whole entry, looked up): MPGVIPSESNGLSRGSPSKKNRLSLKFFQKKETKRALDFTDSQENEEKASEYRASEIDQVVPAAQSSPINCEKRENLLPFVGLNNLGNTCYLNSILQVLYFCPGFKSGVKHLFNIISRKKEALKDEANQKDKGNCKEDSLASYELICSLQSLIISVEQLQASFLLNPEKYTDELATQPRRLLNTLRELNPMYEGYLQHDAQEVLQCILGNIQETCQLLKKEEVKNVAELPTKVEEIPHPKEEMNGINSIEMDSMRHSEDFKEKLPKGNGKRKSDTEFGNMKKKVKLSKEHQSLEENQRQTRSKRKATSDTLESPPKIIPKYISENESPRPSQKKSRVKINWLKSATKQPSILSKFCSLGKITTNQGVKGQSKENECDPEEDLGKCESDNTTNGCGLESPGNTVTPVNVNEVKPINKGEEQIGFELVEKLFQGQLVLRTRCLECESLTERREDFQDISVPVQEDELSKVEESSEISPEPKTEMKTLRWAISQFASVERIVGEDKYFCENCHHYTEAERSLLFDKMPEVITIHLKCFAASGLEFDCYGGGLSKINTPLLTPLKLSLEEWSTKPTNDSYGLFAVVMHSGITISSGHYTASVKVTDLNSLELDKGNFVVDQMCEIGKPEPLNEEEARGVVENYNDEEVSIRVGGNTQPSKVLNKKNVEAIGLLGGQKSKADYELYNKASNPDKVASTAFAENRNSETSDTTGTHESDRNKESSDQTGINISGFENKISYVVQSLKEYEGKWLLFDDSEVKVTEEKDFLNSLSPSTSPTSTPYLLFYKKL
Chain of Luciferin 4-monooxygenase (Photinus pyralis) (P08659 whole entry, looked up): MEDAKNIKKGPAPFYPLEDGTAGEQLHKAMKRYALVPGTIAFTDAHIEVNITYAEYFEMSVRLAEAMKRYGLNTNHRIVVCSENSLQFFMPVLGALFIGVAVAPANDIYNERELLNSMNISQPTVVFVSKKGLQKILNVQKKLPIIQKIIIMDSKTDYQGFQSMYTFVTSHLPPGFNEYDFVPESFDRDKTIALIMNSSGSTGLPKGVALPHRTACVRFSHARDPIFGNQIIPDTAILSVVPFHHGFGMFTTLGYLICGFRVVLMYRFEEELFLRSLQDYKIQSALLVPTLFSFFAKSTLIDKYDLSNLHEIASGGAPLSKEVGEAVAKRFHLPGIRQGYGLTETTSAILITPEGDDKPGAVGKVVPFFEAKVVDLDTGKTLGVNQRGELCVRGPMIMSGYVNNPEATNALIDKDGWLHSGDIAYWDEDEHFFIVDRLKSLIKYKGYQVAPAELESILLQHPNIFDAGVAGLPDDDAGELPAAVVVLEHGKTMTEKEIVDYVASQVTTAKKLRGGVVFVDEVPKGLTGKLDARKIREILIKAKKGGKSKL
Chain of 3',5'-cyclic-AMP phosphodiesterase 4B (Homo sapiens) (Q07343 whole entry, looked up): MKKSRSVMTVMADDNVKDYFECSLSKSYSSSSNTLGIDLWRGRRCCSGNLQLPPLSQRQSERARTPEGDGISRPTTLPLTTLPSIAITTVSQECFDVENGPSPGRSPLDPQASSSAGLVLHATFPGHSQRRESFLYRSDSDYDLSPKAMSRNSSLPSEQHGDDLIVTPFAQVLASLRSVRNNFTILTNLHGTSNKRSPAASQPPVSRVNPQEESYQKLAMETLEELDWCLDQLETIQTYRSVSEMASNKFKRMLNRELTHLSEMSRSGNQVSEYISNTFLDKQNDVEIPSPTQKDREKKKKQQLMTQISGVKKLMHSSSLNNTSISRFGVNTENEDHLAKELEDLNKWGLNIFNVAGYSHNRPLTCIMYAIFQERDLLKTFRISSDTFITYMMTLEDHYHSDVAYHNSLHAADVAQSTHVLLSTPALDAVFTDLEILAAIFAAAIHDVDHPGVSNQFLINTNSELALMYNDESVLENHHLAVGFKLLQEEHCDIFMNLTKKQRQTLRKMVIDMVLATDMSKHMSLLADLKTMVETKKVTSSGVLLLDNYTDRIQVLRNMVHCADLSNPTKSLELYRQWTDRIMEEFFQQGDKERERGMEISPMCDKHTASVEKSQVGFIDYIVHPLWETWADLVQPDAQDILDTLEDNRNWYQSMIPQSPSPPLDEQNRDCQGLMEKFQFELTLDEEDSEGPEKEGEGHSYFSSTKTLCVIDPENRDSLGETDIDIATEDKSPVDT
Chain of Glucocorticoid receptor (Homo sapiens) (P04150 whole entry, looked up, the tested form may be a part): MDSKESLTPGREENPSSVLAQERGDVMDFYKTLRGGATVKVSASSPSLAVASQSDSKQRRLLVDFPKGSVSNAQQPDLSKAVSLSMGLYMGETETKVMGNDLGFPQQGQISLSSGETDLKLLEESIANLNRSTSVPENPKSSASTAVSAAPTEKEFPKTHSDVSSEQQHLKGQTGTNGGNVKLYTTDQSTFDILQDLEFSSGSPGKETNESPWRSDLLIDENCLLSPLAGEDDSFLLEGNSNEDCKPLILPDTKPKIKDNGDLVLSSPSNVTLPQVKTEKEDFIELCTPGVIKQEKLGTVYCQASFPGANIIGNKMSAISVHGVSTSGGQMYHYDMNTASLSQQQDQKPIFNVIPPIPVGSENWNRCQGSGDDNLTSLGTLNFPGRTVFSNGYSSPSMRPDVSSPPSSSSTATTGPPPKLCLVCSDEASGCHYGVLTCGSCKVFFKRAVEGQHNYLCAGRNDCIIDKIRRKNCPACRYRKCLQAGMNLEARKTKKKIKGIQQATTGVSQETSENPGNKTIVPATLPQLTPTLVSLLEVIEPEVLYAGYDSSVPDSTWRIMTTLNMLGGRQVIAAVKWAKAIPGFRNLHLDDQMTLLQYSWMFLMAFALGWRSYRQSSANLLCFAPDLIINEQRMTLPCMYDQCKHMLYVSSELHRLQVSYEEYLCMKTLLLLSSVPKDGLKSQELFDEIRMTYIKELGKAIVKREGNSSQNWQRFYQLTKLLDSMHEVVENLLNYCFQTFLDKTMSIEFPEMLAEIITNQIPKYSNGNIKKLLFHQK

With `CCN[C@@H]1C[C@H](N)[C@H](O[C@H]2OC(CN)=CC[C@H]2N)[C@@H](O)[C@H]1O[C@H]1OC[C@@](C)(O)[C@@H](NC)[C@@H]1O` the outcome [1] was “inactive”, the activity change, negative = inhibition [2] was -14.4% (inactive) and the outcome [3] was “inactive”. The Potency [4] was “inactive”, the outcome [5] was “inactive” and the activity change, negative = inhibition [6] was -1.78% (inactive). For the same compound, the max response [6, 13] was -6.32%, the max response [6, 14] was -1.8% and the Potency [7] was “inactive”. For the same compound, the outcome [8] was “inactive”, the activity, negative = inhibition ([9]; at 28.7 µM (top of the series), parasite line A) was 6.1% (inactive) and the activity, negative = inhibition ([9]; at 28.7 µM (top of the series), parasite line B) was 14.9% (inactive). For the same compound, the Potency (C2A) was “inactive”, the Potency (CP191) was “inactive” and the Potency (CP247) was “inactive”. The Potency (CP250) was “inactive”, the Potency (CP256) was “inactive” and the Potency (FAB9) was “inactive”. The Potency (JCK) was “inactive” and the Potency (PC49) was “inactive”.
In the case of `CCC[C@@H]1O[C@@H]2C[C@@H]3[C@H]4CCC5=CC(=O)C=C[C@@]5(C)[C@H]4[C@H](O)C[C@@]3(C)[C@@]2(C(=O)CO)O1`, the outcome [1] is reported as “inactive”, the activity change, negative = inhibition [2] is reported as -1.55% (inactive) and the outcome [3] is reported as “inactive”. The Potency [4] was “inactive”, the outcome [5] was “inactive” and the activity change, negative = inhibition [6] was -3% (inactive). For the same compound, the max response [6, 13] was 4.44%, the max response [6, 14] was -2.78% and the Potency [10] was “inactive”. For the same compound, the Potency [7] was “inactive”, the Potency ([9]; parasite line A) was 11.2 µM (active) and the Potency ([9]; parasite line B) was 11.2 µM (active). For the same compound, the Potency (CP191) was 11.2 µM (active), the Potency (CP247) was 8.91 µM (active) and the Potency (CP250) was 11.2 µM (active). The Potency (CP256) was 11.2 µM (active).
For `C[C@H](C(=O)O)c1cccc(Oc2ccccc2)c1`, the outcome [1] was “inactive”, the activity change, negative = inhibition [2] was 4.26% (inactive) and the outcome [3] was “inactive”. For the same compound, the Potency [4] was “inactive”, the activity change, negative = inhibition [6] was 0.849% (inactive) and the max response [6, 13] was 0.75%. The max response [6, 14] was -2.59%, the Potency [10] was “inactive” and the Potency [7] was “inactive”. The activity, negative = inhibition [9, 15] was 2.84% (inactive), the activity, negative = inhibition [9, 16] was 14.9% (inactive) and the Potency (C2A) was “inactive”. The Potency (CP191) was “inactive”, the Potency (CP247) was “inactive” and the Potency (CP250) was “inactive”. The Potency (CP256) was “inactive”, the Potency (FAB9) was “inactive” and the Potency (JCK) was “inactive”. The Potency (PC49) was “inactive”.
In the case of `C#C[C@]1(O)CC[C@@H]2[C@H]3CCC4=CCCC[C@@H]4[C@@H]3CC[C@@]21C`, the outcome [1] is reported as “inactive”, the outcome [3] is reported as “inactive” and the Potency [11] is reported as > 20.6 µM (inactive). For the same compound, the Potency [12] was > 20.6 µM (inactive), the Potency [4] was “inactive” and the outcome [5] was “inactive”. For the same compound, the activity change, negative = inhibition [6] was -4.16% (inactive), the max response [6, 13] was -7.9% and the max response [6, 14] was -10.1%. For the same compound, the Potency [7] was “inactive”, the outcome [8] was “inactive” and the activity, negative = inhibition [9, 15] was 11.7% (inactive). For the same compound, the activity, negative = inhibition [9, 16] was 0.61% (inactive), the Potency (C2A) was “inactive” and the Potency (CP191) was “inactive”. The Potency (CP247) was “inactive”, the Potency (CP250) was “inactive” and the Potency (CP256) was “inactive”. The Potency (FAB9) was “inactive”, the Potency (JCK) was “inactive” and the Potency (PC49) was “inactive”.
For `COc1ccccc1OC[C@H](O)CO`, the outcome [1] was “inactive”, the activity change, negative = inhibition [2] was -3.75% (inactive) and the outcome [3] was “inactive”. The Potency [4] was “inactive”, the outcome [5] was “inactive” and the activity change, negative = inhibition [6] was -4.43% (inactive). For the same compound, the max response [6, 13] was -24.7%, the max response [6, 14] was -36% and the Potency [10] was “inactive”. The Potency [7] was “inactive”, the outcome [8] was “inactive” and the activity, negative = inhibition [9, 15] was 5.68% (inactive). For the same compound, the activity, negative = inhibition [9, 16] was 4.87% (inactive), the Potency (C2A) was “inactive” and the Potency (CP191) was “inactive”. For the same compound, the Potency (CP247) was “inactive”, the Potency (CP250) was “inactive” and the Potency (CP256) was “inactive”. For the same compound, the Potency (FAB9) was “inactive”, the Potency (JCK) was “inactive” and the Potency (PC49) was “inactive”.
